Several values for one entry are separate records, joined by “and”; a condition that tells them apart may be missing. Equal entries are not always repeated. Records with an inconclusive call do not appear. Activity calls are given as the source filed them. Calls follow the shape of the dose curve; as a rule, active = well fitted activation curve with a large enough effect in the repeat runs; inconclusive = weak or mixed curves; inactive = no such curve, though single readings can be large or run the other way.
These molecules were tested against Aryl hydrocarbon receptor (Homo sapiens) (UniProt P35869) (assay: qHTS assay to identify small molecule that activate the aryl hydrocarbon receptor (AhR) signaling pathway (AID 743085; also: nearly all actives have a fitted effect of over 15% in size;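 as to activation: HG2L7.5c1 human HepG2 liver cells with stably integrated DRE-driven firefly reporter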)). Conditions: HepG2 AhR-luc (HG2L7.5c1), luciferase, 24 h; series mostly up to 70.3 µM; activation: at the top concentration.
Sequence of Aryl hydrocarbon receptor (Homo sapiens) (P35869 whole entry, looked up): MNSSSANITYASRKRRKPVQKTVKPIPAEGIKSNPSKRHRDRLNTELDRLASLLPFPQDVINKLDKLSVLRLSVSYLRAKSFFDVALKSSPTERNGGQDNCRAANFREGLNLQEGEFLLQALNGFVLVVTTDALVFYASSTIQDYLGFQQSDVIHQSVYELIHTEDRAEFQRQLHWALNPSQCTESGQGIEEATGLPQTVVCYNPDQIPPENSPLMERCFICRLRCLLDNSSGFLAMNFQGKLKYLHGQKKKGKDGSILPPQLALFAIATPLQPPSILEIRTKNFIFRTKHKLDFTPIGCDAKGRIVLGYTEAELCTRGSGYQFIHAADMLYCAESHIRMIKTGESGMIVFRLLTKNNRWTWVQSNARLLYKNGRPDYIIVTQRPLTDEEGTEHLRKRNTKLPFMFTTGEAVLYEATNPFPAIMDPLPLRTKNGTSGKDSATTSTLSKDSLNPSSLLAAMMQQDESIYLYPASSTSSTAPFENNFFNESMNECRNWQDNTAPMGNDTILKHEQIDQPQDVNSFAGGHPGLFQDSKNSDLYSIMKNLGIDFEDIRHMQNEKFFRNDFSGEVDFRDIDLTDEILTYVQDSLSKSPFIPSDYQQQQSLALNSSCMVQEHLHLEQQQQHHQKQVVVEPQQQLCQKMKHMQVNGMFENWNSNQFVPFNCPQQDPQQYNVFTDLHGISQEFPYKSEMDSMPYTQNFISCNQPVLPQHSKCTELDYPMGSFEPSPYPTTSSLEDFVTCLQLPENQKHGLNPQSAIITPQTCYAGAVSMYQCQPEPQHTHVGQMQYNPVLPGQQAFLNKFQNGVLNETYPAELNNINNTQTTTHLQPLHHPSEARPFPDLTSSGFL
Outline: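 HepG2 cells (HG2L7.5c1) stably carrying a firefly luciferase reporter driven by 20 dioxin responsive elements were exposed to compound for 24 h at 37C after a 5 h settling period; luminescence rise (ONE-Glo) indicated activation.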
% is scaled to controls: 0 for no effect and ±100 for the full control effect; potency is read from the fitted curve at half-maximal effect.

Structure (SMILES) | activation | Potency
O=[N+]([O-])O.O=[N+]([O-])O.[Cd] | -7.4% (inactive) | 
C[C@@H]1CC[C@@]2(OC1)O[C@H]1[C@@H](O)[C@H]3[C@@H]4CC[C@H]5C[C@@H](O[C@@H]6O[C@H](CO)[C@H](O[C@@H]7O[C@H](CO)[C@@H](O)[C@H](O[C@@H]8OC[C@@H](O)[C@H](O)[C@H]8O)[C@H]7O[C@@H]7O[C@H](CO)[C@@H](O)[C@H](O[C@@H]8O[C@H](CO)[C@@H](O)[C@H](O)[C@H]8O)[C@H]7O)[C@H](O)[C@H]6O)[C@H](O)C[C@]5(C)[C@H]4CC[C@]3(C)[C@H]1[C@@H]2C | -13% [at 95 µM] (inactive) | 
CCCCCCCCCCCCCCCC[N+](C)(C)C |  | inactive
CCOC(=O)C1(c2ccccc2)CCN(CCC(C#N)(c2ccccc2)c2ccccc2)CC1 | -2.5% [at 95 µM] (inactive) | 
C=CC(=O)OCC(COC(=O)C=C)(COC(=O)C=C)COC(=O)C=C | -0.621% (inactive) | 
CCCCCCCCCC[N+](C)(C)CCCCCCCCCC |  | inactive
CC(C)[C@H](C(=O)O[C@H](C#N)c1cccc(Oc2ccccc2)c1)c1ccc(Cl)cc1 | 0.692% (inactive) | 
CC[C@H](C)[C@H]1O[C@]2(C=C[C@@H]1C)C[C@@H]1C[C@@H](C/C=C(\C)[C@@H](O[C@H]3C[C@H](OC)[C@@H](O[C@H]4C[C@H](OC)[C@@H](O)[C@H](C)O4)[C@H](C)O3)[C@@H](C)/C=C/C=C3\CO[C@@H]4[C@H](O)C(C)=C[C@@H](C(=O)O1)[C@]34O)O2 |  | inactive
CN(C)S(=O)(=O)N(SC(F)(Cl)Cl)c1ccccc1 | -5.46% (inactive) | 
CC(=O)[O-].[Tl+] | -0.0309% [at 95 µM] (inactive) | 
CCCOCC(=Nc1ccc(Cl)cc1C(F)(F)F)n1ccnc1 | -8.9% (inactive) | 
CC1(C)CN=C(NN=C(/C=C/c2ccc(C(F)(F)F)cc2)/C=C/c2ccc(C(F)(F)F)cc2)NC1 |  | 1.22 µM (active)
Oc1cc(Cl)c(Cl)c(Cl)c1 | -4.19% (inactive) | 
Cc1cc(N=Nc2ccccc2C)ccc1N |  | 7.7 µM (active) and 4.33 µM (active)
CC(=O)[O-].CC(=O)[O-].[Hg+2] | -2.34% (inactive) | 
O=[N+]([O-])c1c2ccccc2cc2ccccc12 |  | 15.8 µM (active)
CCCCCCCCCBr | -3.03% [at 95 µM] (inactive) | 
CC[C@H]1C[C@@H]2C[C@H]3c4[nH]c5ccc(OC)cc5c4CCN(C2)[C@@H]13 |  | 8.49 µM (active)
[Cd+2].[Cl-].[Cl-] |  | inactive

Structure (SMILES) | activation | Potency
c1ccc2cc3c(cc2c1)-c1cccc2cccc-3c12 |  | 0.12 µM (active)
CC1(c2ccc(Oc3ccccc3)cc2)OC(=O)N(Nc2ccccc2)C1=O (stereo not drawn) | -2.15% [at 95 µM] (inactive) | 
[CH3][Hg][Cl] | -1.63% (inactive) | 
O=C(CBr)c1ccc(O)cc1 | 7% (inactive) | 
O=[N+]([O-])c1cc(C(F)(F)F)c(Cl)c([N+](=O)[O-])c1Cl | -3.65% (inactive) | 
O=C(O)c1cc[c]([Hg][Cl])cc1 | 1.29% (inactive) | 
O=[N+]([O-])c1ccc2ccc3cccc4ccc1c2c34 | 2.51% (inactive) | 
CCCCOCN(C(=O)CCl)c1c(CC)cccc1CC | -0.0296% (inactive) | 
COC12CC[C@@]3(C[C@@H]1C(C)(O)C(C)(C)C)[C@H]1Cc4ccc(O)c5c4[C@@]3(CCN1CC1CC1)[C@H]2O5 (stereo partly drawn) | -8.9% (inactive) | 
C[C@@H]1O[C@@H](O[C@@H]2C=C3CC[C@@H]4[C@H](CC[C@]5(C)[C@@H](c6ccc(=O)oc6)CC[C@]45O)[C@@]3(C)CC2)[C@H](O)[C@H](O)[C@H]1O | -4.57% [at 32.5 µM] (inactive) | 
COc1cc(C=O)cc2c1[C@H](COC(N)=O)[C@]1(OC(C)=O)ON2C[C@H]2[C@@H]1N2C(C)=O | -4.27% (inactive) | 
O=C1c2ccccc2C(=O)C1C(=O)C(c1ccccc1)c1ccc(Cl)cc1 (stereo not drawn) | 4.21% (inactive) | 
c1ccc(OCC2CO2)cc1 (stereo not drawn) | -0.199% [at 95 µM] (inactive) | 
CCCCCCCCCCCCCC[P+](CCCCCC)(CCCCCC)CCCCCC (tested in a mixture with another compound) | -12.7% (inactive) | 
CN(C)C(=S)[S-].CN(C)C(=S)[S-].[Cu+2] | -13.4% [at 32.5 µM] (inactive) | 
O=C/C(Cl)=C(/Cl)C(=O)O |  | inactive
CCCCCCCCCCCCCCC(Br)C(=O)O (stereo not drawn) | -0.178% (inactive) | 
C[C@]12Cc3nonc3C[C@@H]1CC[C@@H]1[C@@H]2CC[C@@]2(C)[C@H]1CC[C@]2(C)O | 1.02% (inactive) | 
CCCN(CC)CC1COC2(CCC(C(C)(C)C)CC2)O1 (stereo not drawn) | 1.32% (inactive) | 

— PubChem BioAssay (Tox21)
